# Reference: PubChem BioAssay (EPA / NIEHS)
# Values joined by “and” are separate entries in the source; they are usually repeats but may differ in a detail not shown here. Equal values may be shown once. Records with an inconclusive call do not appear. Active and inactive are the calls of the source. Rule for the calls, unless noted: active = hit-call score of the fitted dose curve at least 0.9, where 1 is the maximum; inconclusive = response in the unintended direction; inactive = score below 0.9.
# Legend:
# [1] = read-out: Cellular tumor antigen p53 (Homo sapiens) (UniProt P04637); experiment: LTEA_HepaRG_TP53: Life Technologies and Expression Analysis (LTEA) Assay for Tumor Protein P53 (TP53) using HepaRG (AID 2283537; active = hit-call score of the fitted dose curve at least 0.9, where 1 is the maximum; inactive = score below 0.9); settings: mRNA level, 48 h; actives raise or lower the signal
# Procedure, shortened: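 Gain or loss of TP53 mRNA signal is scored relative to 0.5% DMSO after 48 h chemical treatment of HepaRG liver cells, tested in duplicate at eight half-log concentrations up to 100 uM.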
# [2] = read-out: UDP glucuronosyltransferase (UGT1A6), UGT1A6 (gene 54578); experiment: LTEA_HepaRG_UGT1A6: Life Technologies and Expression Analysis (LTEA) Assay for UDP glucuronosyltransferase (UGT1A6) using HepaRG (AID 2283539; active = hit-call score of the fitted dose curve at least 0.9, where 1 is the maximum; inactive = score below 0.9); settings: mRNA level, 48 h; actives raise or lower the signal
# Procedure, shortened: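 Human HepaRG cells were dosed for 48 h in serum-free induction medium with 0.5% DMSO vehicle, eight-point half-log series from 100 uM, in duplicate. UGT1A6 mRNA was measured by qRT-PCR, normalized to ACTB, GAPDH, POLR2A, and fitted bidirectionally against DMSO.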
# [3] = read-out: X-box binding protein 1 (XBP1), XBP1 (gene 7494); experiment: LTEA_HepaRG_XBP1: Life Technologies and Expression Analysis (LTEA) Assay for X-box binding protein 1 (XBP1) using HepaRG (AID 2283540; active = hit-call score of the fitted dose curve at least 0.9, where 1 is the maximum; inactive = score below 0.9); settings: mRNA level, 48 h; actives raise or lower the signal
# Procedure, shortened: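 Differentiated human HepaRG cells in serum-free induction medium were exposed in duplicate for 48 h to eight half-log concentrations up to 100 uM in 0.5% DMSO. XBP1 mRNA was quantified by qRT-PCR, normalised to ACTB, GAPDH and POLR2A, with bidirectional fitting against DMSO.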
# [4] = LTEA_HepaRG_LDH_cytotoxicity: Cytotoxicity Assessment in the Life Technologies and Expression Analysis (LTEA) Assay (AID 2283563);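 for AC50: LDH activity released into spent culture medium as a marker of cell death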
# Procedure, shortened: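 Differentiated human HepaRG cells, plated 48 h beforehand, were switched to serum-free induction medium and exposed for 48 h to eight half-log concentrations (top 100 uM) in 0.5% DMSO. LDH was measured in spent medium; activity was fitted relative to DMSO vehicle.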
# [5] = ATG_XTT_Cytotoxicity: Cytotoxicity Assessment in the Attagene TRANS-FACTORIAL HepG2 Assay (AID 2283584);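 for AC50: cells exposed to compound for 24 h before reading; active means loss of viability signal versus DMSO baseline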
# Procedure, shortened: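 HepG2 human liver cells, transiently transfected with multiple GAL4-UAS reporter units, were dosed and read at 24 h by XTT as cell number. Loss of signal was fitted relative to DMSO negative control baseline.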
# [6] = TOX21_p53_BLA_p2_viability: Viability Assessment in the Tox21 HCT-116 p53 Agonism Beta-lactamase Assay, Phase 2 (AID 2283591);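 note: compound exposure lasted 16 h at 37 °C; actives lower the ATP signal meaning cytotoxicity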
# Procedure, shortened: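 HCT-116 p53-bla cells (4000/well) rested 5 h at 37C, then received compounds in DMSO (217-fold dilution) for 16 h at 37C, 5% CO2. After the CCF4 read, CellTiter-Glo was added; ATP luminescence was read after 30 min at room temperature.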
# [7] = molecular target: Cellular tumor antigen p53 (Homo sapiens) (UniProt P04637); experiment: TOX21_p53_BLA_p2_ratio: Tox21 HCT-116 p53 Agonism Beta-lactamase Assay, Ratio, Phase 2 (AID 2283592)
# Cellular tumor antigen p53 (Homo sapiens), sequence (P04637 whole entry, looked up): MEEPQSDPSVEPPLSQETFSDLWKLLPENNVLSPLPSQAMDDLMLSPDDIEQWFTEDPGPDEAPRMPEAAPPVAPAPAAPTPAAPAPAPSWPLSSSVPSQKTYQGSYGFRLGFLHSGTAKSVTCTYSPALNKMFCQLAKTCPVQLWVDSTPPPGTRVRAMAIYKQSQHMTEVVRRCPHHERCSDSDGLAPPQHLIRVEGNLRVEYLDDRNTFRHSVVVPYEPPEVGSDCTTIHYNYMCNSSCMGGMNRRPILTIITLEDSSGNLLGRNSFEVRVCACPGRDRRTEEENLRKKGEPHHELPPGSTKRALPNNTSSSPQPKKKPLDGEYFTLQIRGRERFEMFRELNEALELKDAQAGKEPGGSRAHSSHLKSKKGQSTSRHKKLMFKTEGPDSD
# Procedure, shortened: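 Ratio endpoint: beta-lactamase cleavage of CCF4-AM, blue (460 nm) over green (530 nm). HCT116 reporter line; 16 h treatment, 37C; substrate 2 h RT.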
# [8] = TOX21_p53_BLA_p3_viability: Viability Assessment in the Tox21 HCT-116 p53 Agonism Beta-lactamase Assay, Phase 3 (AID 2283593);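 note: cells exposed to compound for 16 h before reading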
# Procedure, shortened: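 HCT-116 cells (4000/well) rested 5 h at 37C, then got DMSO compounds by pin tool (217-fold dilution) for 16 h at 37C, 5% CO2. After the bla read, CellTiter-Glo was added and luminescence read at 30 min, room temperature.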
# [9] = molecular target: Cellular tumor antigen p53 (Homo sapiens) (UniProt P04637); experiment: TOX21_p53_BLA_p3_ratio: Tox21 HCT-116 p53 Agonism Beta-lactamase Assay, Ratio, Phase 3 (AID 2283596)
# Procedure, shortened: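 Cells were seeded at 4000/well, rested 5 h at 37C, then dosed with DMSO compound solutions (217-fold dilution) for 16 h. CCF4-AM substrate was loaded for 2 h at room temperature, and the 460/530 nm emission ratio was fitted for gain of signal versus DMSO.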
# [10] = TOX21_p53_BLA_p4_viability: Viability Assessment in the Tox21 HCT-116 p53 Agonism Beta-lactamase Assay, Phase 4 (AID 2283597);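 note: hits lower the luminescence signal meaning cytotoxicity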
# Procedure, shortened: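 Cytotoxicity was inferred from loss of CellTiter-Glo luminescence. HCT116 cells had been dosed with compounds after 5 h plating, incubated 16 h at 37C and 5% CO2, and exposed to the CCF4-AM substrate for 2 h.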
# [11] = molecular target: Cellular tumor antigen p53 (Homo sapiens) (UniProt P04637); experiment: TOX21_p53_BLA_p5_ratio: Tox21 HCT-116 p53 Agonism Beta-lactamase Assay, Ratio, Phase 5 (AID 2283599)
# Procedure, shortened: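 HCT-116 cells carrying a p53-inducible beta-lactamase reporter were seeded at 4000 cells/well and dosed after 5 h with compound in DMSO (217-fold dilution). After 16 h at 37C, CCF4-AM substrate was added for 2 h, and the 460/530 nm emission ratio was scored as gain-of-signal versus DMSO.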
# [12] = TOX21_p53_BLA_p5_viability: Viability Assessment in the Tox21 HCT-116 p53 Agonism Beta-lactamase Assay, Phase 5 (AID 2283600)
# Procedure, shortened: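 Luciferase-coupled ATP quantitation of cells treated for 16 h (37C, 5% CO2) with test chemicals delivered in DMSO via a 217-fold dilution; 4000 cells/well; reagent incubated 30 min at room temperature before luminescence reading.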
# [13] = molecular target: Cellular tumor antigen p53 (Homo sapiens) (UniProt P04637); experiment: TOX21_p53_BLA_p4_ratio: Tox21 HCT-116 p53 Agonism Beta-lactamase Assay, Ratio, Phase 4 (AID 2283601)
# Procedure, shortened: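 HCT116 cells carrying an inducible beta-lactamase reporter were plated at 4000 cells/well, rested 5 h, then exposed to compounds in DMSO (217-fold dilution) for 16 h at 37C. CCF4-AM substrate was loaded 2 h at room temperature; 460/530 nm emission ratio scored gain-of-signal versus DMSO.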
# [14] = Tanguay_ZF_120hpf_MORT_legacy: (Legacy) Oregon State University Tanguay Lab 120 Hour Post-fertilization zebrafish Assay for Mortality (AID 2283633);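 for AC50: fitted as increase in binary mortality versus DMSO negative control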
# Procedure, shortened: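 Dechorionated Tropical 5D wild-type zebrafish embryos, one per well from 6 hpf, were statically exposed at 28C in the dark until 120 hpf (0.64% DMSO final). Mortality was scored as present/absent by brightfield microscopy, fitted positively versus DMSO.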
# [15] = Tanguay_ZF_120hpf_YSE_legacy: (Legacy) Oregon State University Tanguay Lab 120 Hour Post-fertilization zebrafish Assay for Yolk Sac Edema (AID 2283634)
# Procedure, shortened: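 Tropical 5D wild-type embryos, dechorionated with pronase at 4 hpf, were exposed singly from 6 hpf to 120 hpf under static, sealed, dark conditions at 28C with 0.64% DMSO final. Yolk sac edema was scored present/absent by brightfield microscopy.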
# [16] = Tanguay_ZF_120hpf_AXIS_legacy: (Legacy) Oregon State University Tanguay Lab 120 Hour Post-fertilization zebrafish Assay for Body Axis Malformation (AID 2283635)
# Procedure, shortened: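 Tropical 5D wild-type zebrafish embryos, dechorionated with pronase at 4 hpf, were placed singly in wells at 6 hpf and exposed statically to test chemical (0.64% DMSO final) at 28C until 120 hpf, then scored by brightfield for body axis defects.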
# [17] = Tanguay_ZF_120hpf_EYE_legacy: (Legacy) Oregon State University Tanguay Lab 120 Hour Post-fertilization zebrafish Assay for Eye Malformation (AID 2283636);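 note: binary presence or absence of eye malformation scored by brightfield in 120 hpf larvae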
# Procedure, shortened: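 Static waterborne exposure of dechorionated zebrafish embryos (strain Tropical 5D), 6 to 120 hpf, sealed plates at 28C, 0.64% DMSO vehicle. Eye malformation is scored as a binary endpoint, with gain of signal analysed relative to DMSO.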
# [18] = Tanguay_ZF_120hpf_SNOU_legacy: (Legacy) Oregon State University Tanguay Lab 120 Hour Post-fertilization zebrafish Assay for Snout Malformation (AID 2283637)
# Procedure, shortened: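 Dechorionated zebrafish, individually housed from 6 hpf in covered, sealed wells at 28C with 0.64% DMSO vehicle, were examined at 120 hpf for snout malformation. Responses were binary and analysed positive-direction relative to DMSO.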
# [19] = Tanguay_ZF_120hpf_JAW_legacy: (Legacy) Oregon State University Tanguay Lab 120 Hour Post-fertilization zebrafish Assay for Jaw Malformation (AID 2283638)
# Procedure, shortened: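 Tropical 5D wild-type embryos, dechorionated with pronase at 4 hpf, were placed singly per well at 6 hpf and statically exposed at 28C until 120 hpf (0.64% DMSO final). Jaw malformation scored as present/absent by brightfield microscopy at 120 hpf, analyzed relative to DMSO.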
smiles,measurement,setting,value
O=C(NC(=O)c1c(F)cccc1F)Nc1cc(Cl)c(OC(F)(F)C(F)F)c(Cl)c1,outcome,[1],inactive
same,outcome,[2],inactive
same,outcome,[3],inactive
same,outcome,[4],inactive
same,outcome,[5],inactive
same,outcome,[6],inactive
same,outcome,[7],inactive
same,outcome,[8],inactive
same,outcome,[9],inactive
same,outcome,[10],inactive
same,outcome,[11],inactive
same,outcome,[12],inactive
same,outcome,[13],inactive
same,outcome,[14],inactive
same,outcome,[15],inactive
same,outcome,[16],inactive
same,outcome,[17],inactive
same,outcome,[18],inactive
same,outcome,[19],inactive
O=C(N[C@H]1CN2CCC1CC2)c1cc2ccoc2cn1,outcome,[1],inactive
same,outcome,[2],inactive
same,outcome,[3],inactive
same,outcome,[4],inactive
same,outcome,[6],inactive
same,outcome,[7],inactive
same,outcome,[8],inactive
same,outcome,[9],inactive
same,outcome,[10],inactive
same,outcome,[11],inactive
same,outcome,[12],inactive
same,outcome,[13],inactive
same,outcome,[14],inactive
same,outcome,[15],inactive
same,outcome,[16],inactive
same,outcome,[17],inactive
same,outcome,[18],inactive
same,outcome,[19],inactive
Nc1ccc(-c2ccc(N)cc2)cc1,outcome,[1],inactive
same,outcome,[2],inactive
same,outcome,[3],inactive
same,outcome,[4],inactive
same,outcome,[6],inactive
same,outcome,[7],inactive
same,outcome,[8],inactive
same,outcome,[9],inactive
same,outcome,[10],inactive
same,outcome,[11],inactive
same,outcome,[12],inactive
same,outcome,[13],inactive
same,outcome,[14],inactive
same,outcome,[15],inactive
same,outcome,[16],inactive
same,outcome,[17],inactive
same,outcome,[18],inactive
same,outcome,[19],inactive
CCSC(=O)N(CC)C1CCCCC1,outcome,[2],inactive
same,outcome,[3],inactive
same,outcome,[4],inactive
same,outcome,[14],inactive
same,outcome,[15],inactive
same,outcome,[16],inactive
same,outcome,[18],inactive
same,outcome,[19],inactive
O=C(O)C(F)(F)C(F)(F)C(F)(F)C(F)(F)C(F)(F)F,outcome,[1],inactive
same,outcome,[2],inactive
same,outcome,[3],inactive
same,outcome,[4],inactive
same,outcome,[7],inactive
same,outcome,[9],inactive
same,outcome,[11],inactive
same,outcome,[13],inactive
same,outcome,[14],inactive
same,outcome,[15],inactive
same,outcome,[16],inactive
same,outcome,[17],inactive
same,outcome,[18],inactive
same,outcome,[19],inactive
N#Cc1ccc(N(CC(N)=O)CC(F)(F)F)cc1C(F)(F)F,outcome,[1],inactive
same,outcome,[2],inactive
same,outcome,[3],inactive
same,outcome,[4],inactive
same,outcome,[6],inactive
same,outcome,[10],inactive
same,outcome,[11],inactive
same,outcome,[12],inactive
same,outcome,[14],inactive
same,outcome,[15],inactive
same,outcome,[16],inactive
same,outcome,[17],inactive
same,outcome,[18],inactive
same,outcome,[19],inactive
CCCCCCCCCC[N+](C)(C)CCCCCCCCCC,outcome,[1],inactive
same,AC50,[2],50 µM (active)
same,outcome,[3],inactive
same,AC50,[4],36.6 µM (active)
same,AC50,[5],18.5 µM (active)
same,AC50,[6],36.4 µM (active) and 33.1 µM (active)
same,AC50,[7],65.1 µM (active) and 39.6 µM (active)
same,AC50,[8],64 µM (active) and 27.4 µM (active)
same,AC50,[9],74.3 µM (active) and 39.7 µM (active)
same,AC50,[10],23.4 µM (active) and 21.1 µM (active)
same,AC50,[11],72.9 µM (active) and 39.8 µM (active)
same,AC50,[12],23 µM (active)
same,AC50,[13],26.8 µM (active) and 35 µM (active)
same,AC50,[14],13.6 µM (active)
same,outcome,[15],inactive
same,outcome,[16],inactive
same,outcome,[17],inactive
same,outcome,[18],inactive
same,outcome,[19],inactive
O=C(O)C(F)(F)C(F)(F)C(F)(F)C(F)(F)C(F)(F)C(F)(F)C(F)(F)C(F)(F)F,AC50,[1],60.4 µM (active)
same,AC50,[2],82.9 µM (active)
same,outcome,[3],inactive
same,AC50,[4],78.6 µM (active)
same,outcome,[5],inactive
same,AC50,[6],85.3 µM (active)
same,outcome,[7],inactive
same,AC50,[8],56.9 µM (active)
same,outcome,[9],inactive
same,AC50,[10],46.1 µM (active)
same,AC50,[11],82.9 µM (active)
same,outcome,[12],inactive
same,outcome,[13],inactive
same,outcome,[14],inactive
same,outcome,[15],inactive
same,outcome,[16],inactive
same,outcome,[17],inactive
same,outcome,[18],inactive
same,outcome,[19],inactive
O=S(=O)(O)C(F)(F)C(F)(F)C(F)(F)C(F)(F)F,outcome,[1],inactive
same,outcome,[2],inactive
same,outcome,[3],inactive
same,outcome,[4],inactive
same,outcome,[5],inactive
same,outcome,[6],inactive
same,outcome,[7],inactive
same,outcome,[8],inactive
same,outcome,[9],inactive
same,outcome,[10],inactive
same,outcome,[11],inactive
same,outcome,[12],inactive
same,outcome,[13],inactive
same,outcome,[14],inactive
same,outcome,[16],inactive
same,outcome,[17],inactive
same,outcome,[18],inactive
same,outcome,[19],inactive
COS(=O)(=O)OC,outcome,[1],inactive
same,outcome,[2],inactive
same,outcome,[3],inactive
same,outcome,[4],inactive
same,outcome,[6],inactive
same,outcome,[7],inactive
same,outcome,[8],inactive
same,outcome,[9],inactive
same,outcome,[10],inactive
same,outcome,[11],inactive
same,outcome,[12],inactive
same,outcome,[13],inactive
same,outcome,[14],inactive
same,outcome,[15],inactive
same,outcome,[16],inactive
same,outcome,[17],inactive
same,outcome,[18],inactive
same,outcome,[19],inactive
